Only some compounds are listed: those with a hit (about 2.4% of all), similar ones and a draw of the others.
ADAM10 inh – inhibits human ADAM10; O14672; recombinant ADAM10, EDANS/DABCYL FRET peptide cleavage, 3 h; inhibition, % at 7 µM; 0.62% of 370,000 active;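 active = inhibition above a per-campaign cutoff equal to the mean of compounds falling between control-based bounds plus 3 SD, cut at about 20% in these data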
APOBEC3G inh – blocks human APOBEC3G single-stranded DNA deamination; 0.28% of 330,000 active; recombinant A3G, ssDNA deamination FAM/TAMRA fluorescence; inhibition, % at 20 µM; Q9HC16;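 active = inhibition of at least 40% at 20 µM, with no more than 30% in the related APOBEC3A deaminase screen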
NRP1-CendR mod – alters CendR peptide binding to human NRP-1 | FAM-RPARPAR peptide binding to NRP-1, fluorescence polarization | inhibition, % at 25 µM | 0.85% of 360,000 active;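 active = inhibition or corrected inhibition above about 18%, plus a signal ratio from 0.5 to 1.5, limit read from the data, passing the limit was not always enough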
ADAM17 inh – inhibits human ADAM17. P78536. recombinant ADAM17, EDANS/DABCYL FRET peptide cleavage. inhibition, % at 6.95 µM. 0.83% of 370,000 active;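 active = inhibition above the mean of compounds lying between control limits plus 3 SD, set per campaign, cut at about 8.5% in these data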
APOBEC3A inh – human APOBEC3A DNA deaminase inhibition; recombinant A3A, FAM/TAMRA ssDNA deamination fluorescence; inhibition, % at 20 µM; 0.41% of 330,000 active; AID 493011;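 active = at least 40% inhibition at 20 µM here, with at most 30% in a related deaminase screen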
Target sequence (P31941 whole entry, looked up): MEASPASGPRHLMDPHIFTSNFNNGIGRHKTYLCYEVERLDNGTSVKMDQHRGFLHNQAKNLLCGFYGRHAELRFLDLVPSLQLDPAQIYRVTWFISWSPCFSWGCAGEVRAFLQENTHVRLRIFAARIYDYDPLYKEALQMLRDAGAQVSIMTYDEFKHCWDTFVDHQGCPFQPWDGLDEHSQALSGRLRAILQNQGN
ADAM10 ctr – ADAM10 inhibition, counter-screen for ADAM17 exosite hits. inhibition, % at 6.95 µM. 47% of 2,900 active. recombinant ADAM10, EDANS/DABCYL FRET peptide cleavage, 3 h. shares compounds with ADAM17 inh;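 active = mean inhibition over the triplicate runs exceeds the activity threshold set in the earlier primary screen, cut at about 20% in these data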
ADAM17 confirm – human ADAM17 inhibition, confirmation. shares compounds with ADAM17 inh. recombinant ADAM17, EDANS/DABCYL QFRET peptide cleavage. inhibition, % at 6.95 µM. 65% of 2,900 active;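 active = mean inhibition across replicates above the hit cutoff set in the primary screen, cut at about 8.5% in these data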
A number is an active result; i = inactive; nt = no result given.

SMILES	ADAM10 inh	APOBEC3G inh	NRP1-CendR mod	ADAM17 inh	APOBEC3A inh	ADAM10 ctr	ADAM17 confirm
O=C(c1cc(-c2ccccc2)nc2ccccc12)N1CCN(c2ccccc2O)CC1	i	i	i	14	i	29	19
Cc1ccc(NC(=O)COc2ccc(Br)cc2CO)cc1	i	i	i	9.3	i	i	i
CCn1c(CC(=O)Nc2cccc(OC)c2)nnc1SCC(=O)N1CCN(c2ccccc2)CC1	i	i	i	12	i	30	18
C[C@H](CO)N1C[C@H](C)[C@@H](CN(C)C(=O)Nc2ccc(C(F)(F)F)cc2)Oc2ccc(NC(=O)Cc3ccccc3)cc2C1=O	i	i	i	16	i	i	9.6
NCCC(=O)Nc1ccc(Cl)cc1C(=O)c1ccc[nH]1	i	nt	nt	i	nt	nt	nt
Cc1ccc(C(=O)c2cn[nH]c2-c2ccccc2O)cc1	i	i	i	8.8	i	i	i
O=C(CN1C(=O)c2ccccc2S1(=O)=O)Nc1cc(S(=O)(=O)N2CCCCC2)ccc1Cl	i	i	i	10	i	i	13
Cc1ccc2c(c1)C(CS(=O)(=O)NCC(C)C)NC2 (centres undefined)	i	nt	nt	i	nt	nt	nt
COc1ccc2c(c1)CN1CN(CC(C)C)S(=O)(=O)CC21 (centres undefined)	i	nt	nt	i	nt	nt	nt
Cc1cccc(Nc2nc(N)c([N+](=O)[O-])c(N3CCN(C)CC3)n2)c1	i	i	i	i	i	nt	nt
CC(C)C[C@H]1COc2cccc(F)c2S(=O)(=O)N1C	i	nt	nt	i	nt	nt	nt
COc1cc(C)c(C(=O)Oc2cc(C)c(C(=O)O)c(O)c2C)c(O)c1C	i	i	i	11	i	i	11
CCCn1c(SCC(=O)N2CCN(c3ccccc3)CC2)nc2ccccc2c1=O	i	i	i	i	i	nt	nt
O=C(O)c1cc([N+](=O)[O-])ccc1-c1ccc([N+](=O)[O-])cc1C(=O)O	i	nt	i	9.4	nt	i	i
CCCCCC(=O)N1C[C@H](n2cc(COC(=O)c3ccccc3)nn2)[C@@H](O)C[C@@H]1c1ccc(C)cc1	i	nt	i	9.8	nt	33	17
O=C1c2ccccc2C(=O)c2c(O)c(O)cc(O)c21	i	i	i	i	i	nt	nt
O=C(Cn1sc2ccccc2c1=O)Nc1ccccc1	i	nt	i	i	nt	nt	nt
O=C1OC(Cc2ccccc2)(c2ccccc2)c2ccccc21 (centres undefined)	i	nt	i	11	nt	i	i
Cc1ccccc1-c1cc2nc(Oc3cccc4ccccc34)n(C)c(=O)c2s1	i	nt	i	9.2	nt	i	9.5
OCC1COC(c2ccccc2)=N1 (centres undefined)	i	nt	nt	i	nt	nt	nt
COC(=O)C1CN(Cc2ccccc2)CCS(=O)(=O)N1Cc1cn(Cc2ccc(F)cc2)nn1 (centres undefined)	i	nt	nt	i	nt	nt	nt
COc1ccccc1N=Nc1nc(-c2ccccc2)c(-c2ccccc2)[nH]1	i	nt	i	12	nt	i	10
CCSc1nnc(NC(=O)CCc2ccc(OC)cc2)s1	i	i	i	9.1	i	i	i
Cc1csc(NC(=O)CN(C)S(=O)(=O)c2cccc3cccnc23)n1	i	i	i	i	i	nt	nt
O=C(c1ccc(CS(=O)Cc2ccccc2Cl)o1)N1CCN(c2ccccn2)CC1 (centres undefined)	i	i	i	12	i	i	i
CCn1c2ccccc2c2cc(NC(=O)COC(=O)c3ccc(F)cc3F)ccc21	i	nt	nt	i	nt	nt	nt
